This is a sample that favours compounds with a hit; in the whole collection about 2.4% have one here.
CHO-K1 Ca PAM – M1 PAM counterscreen hit in parental CHO-K1 cells; AID 602247; ATP EC20, Fluo-8 calcium fluorescence; 0% at ATP EC20, 100% at ATP max; activation, % at 3 µM; hit rate 0.02% among 360,000;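 active means activation above the run cutoff, the mean activation of all test compounds plus 3 SD, cut at about 40% in these data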;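 further: peak over basal fluorescence ratio in a 140 s read after ATP addition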
CHRM1 agonist – activates human CHRM1 receptor. AID 588814. CHO-K1 hM1, Fluo-8 calcium fluorescence, agonist mode; 0% DMSO, 100% acetylcholine EC100. activation, % at 3 µM. hit rate 0.33% among 360,000;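 active means activation above the run's mean compound activation plus 3 SD, cut at about 16% in these data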;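 further: peak over basal fluorescence ratio within a 140 s kinetic read after compound addition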
Target sequence (P11229 whole entry, looked up): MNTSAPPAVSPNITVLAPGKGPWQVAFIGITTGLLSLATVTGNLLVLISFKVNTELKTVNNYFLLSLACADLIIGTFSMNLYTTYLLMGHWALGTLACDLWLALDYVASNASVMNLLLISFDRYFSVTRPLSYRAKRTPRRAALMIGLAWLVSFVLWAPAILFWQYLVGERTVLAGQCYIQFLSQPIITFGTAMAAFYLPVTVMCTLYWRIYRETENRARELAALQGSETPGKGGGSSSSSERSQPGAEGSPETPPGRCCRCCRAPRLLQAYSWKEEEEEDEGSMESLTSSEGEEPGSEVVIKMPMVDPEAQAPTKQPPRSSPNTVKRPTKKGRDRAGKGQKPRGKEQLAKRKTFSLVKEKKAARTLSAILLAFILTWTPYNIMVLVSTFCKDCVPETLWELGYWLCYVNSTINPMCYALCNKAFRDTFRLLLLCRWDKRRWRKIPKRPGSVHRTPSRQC
CHRM1 antagonist – blocks human M1 muscarinic receptor. hit rate 1.3% among 360,000. AID 588852. CHO-K1 hM1, Fluo-8 calcium fluorescence, ACh EC80 antagonist. P11229. inhibition, % at 3 µM;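 active means percent inhibition above its own plate's cutoff, namely the mean of that plate's compound wells plus 3 SD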;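 further: peak over basal fluorescence ratio during 140 s after agonist addition; 0% = ACh EC80 plus DMSO and 100% = DMSO alone without agonist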
M1 ag parental – nonselective activator or artifact in parental CHO-K1 cells; hit rate 0.48% among 360,000; activation, % at 3 µM; Fluo-8 calcium fluorescence; scaled to maximal ATP response, vehicle zero; in the data active means activation above about 15%;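 further: untransfected CHO-K1 host cells lacking M1 receptor as counterscreen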
M1 PAM – human CHRM1 positive allosteric modulation; hit rate 0.088% among 360,000; activation, % at 3 µM; CHO-K1 hM1, Fluo-8 calcium fluorescence, ACh EC20; 0% = ACh EC20, 100% = maximal ACh; in the data active means activation above about 19%, passing the limit was not always enough
CHO-K1 Ca antag – M1 antagonist counterscreen hit in parental CHO-K1 cells; inhibition, % at 3 µM; ATP-induced calcium, Fluo-8 fluorescence; hit rate 0.6% among 360,000;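 active means inhibition above a per-plate cutoff, the plate's mean sample inhibition plus 3 SD, cut at about 24% in these data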;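 further: 0% = DMSO plus EC80 ATP and 100% = DMSO alone without ATP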
An asterisk follows results filed as active.

Results for CSCCC(NC(=O)c1ccc(Cl)c([N+](=O)[O-])c1)C(=O)N1CCN(C/C=C/c2ccccc2)CC1 (configuration not stated) ?
CHO-K1 Ca PAM: 5.4; CHRM1 agonist: 20.4*; CHRM1 antagonist: 2.4; M1 ag parental: -0.2; M1 PAM: -1.9; CHO-K1 Ca antag: -10.8

How did CCN(Cc1ccccc1)C(=O)COC(=O)Cc1c[nH]c2ccccc12 do in these assays?
CHO-K1 Ca PAM: -12.7; CHRM1 agonist: -3.4; CHRM1 antagonist: 3.3; M1 ag parental: 4.8; M1 PAM: -0.3; CHO-K1 Ca antag: 25.4*

Results for CN(C)C(CNC(=O)c1ccc(S(=O)(=O)Nc2ccccc2)cc1)c1ccco1 (configuration not stated) ?
CHO-K1 Ca PAM: 3.0; CHRM1 agonist: -6.3; CHRM1 antagonist: 27.2*; M1 ag parental: 3.0; M1 PAM: -16.8; CHO-K1 Ca antag: -3.4

How did CSC1=NSC2=NC(=O)/C(=C\c3ccc(OC(=O)c4ccco4)cc3)C(=N)N12 do in these assays?
CHO-K1 Ca PAM: 10.6; CHRM1 agonist: -3.2; CHRM1 antagonist: -3.9; M1 ag parental: 0.5; M1 PAM: 3.9; CHO-K1 Ca antag: -13.9

How did CC1CC(C)CN(CCOCCSc2ccccc2)C1 (configuration not stated) do in these assays?
CHO-K1 Ca PAM: 9.5; CHRM1 agonist: -6.9; CHRM1 antagonist: 1.3; M1 ag parental: 0.7; M1 PAM: -18.3; CHO-K1 Ca antag: 5.9

How did O=S(=O)(NC1=NCCCCC1)c1ccc(F)cc1 do in these assays?
CHO-K1 Ca PAM: 6.9; CHRM1 agonist: -3.1; CHRM1 antagonist: -0.9; M1 ag parental: 0.6; M1 PAM: 7.3; CHO-K1 Ca antag: -4.0

What do the screens show for `Oc1ccc(N=Nc2n[nH]c(-c3ccc(Cl)cc3)n2)cc1`?
CHO-K1 Ca PAM: 4.3; CHRM1 agonist: 6.4; CHRM1 antagonist: -14.2; M1 ag parental: 0.4; M1 PAM: 0.8; CHO-K1 Ca antag: -8.9

How did CCOP(=O)(OCC)C(NC(=O)Nc1ccc(Cl)cc1)c1ccccc1 (configuration not stated) do in these assays?
CHO-K1 Ca PAM: 24.0; CHRM1 agonist: -4.5; CHRM1 antagonist: 4.0; M1 ag parental: 2.3; M1 PAM: 4.3; CHO-K1 Ca antag: -3.6

What do the screens show for `c1ccc(C(c2nnnn2C2CCCC2)N2CCCCCC2)nc1` (configuration not stated)?
CHO-K1 Ca PAM: -5.6; CHRM1 agonist: -12.8; CHRM1 antagonist: 33.8*; M1 ag parental: -0.4; M1 PAM: -27.3; CHO-K1 Ca antag: 19.2

Results for CCOC(=O)CSc1nnc(NC(=O)CN2CCCCC2)s1 ?
CHO-K1 Ca PAM: 7.1; CHRM1 agonist: -2.2; CHRM1 antagonist: -10.8; M1 ag parental: 1.6; M1 PAM: 9.2; CHO-K1 Ca antag: -16.7

What do the screens show for `COC(=O)C1CCN(S(=O)(=O)c2cn(C)c(=O)n(C)c2=O)CC1`?
CHO-K1 Ca PAM: 30.8; CHRM1 agonist: -1.5; CHRM1 antagonist: -9.8; M1 ag parental: 0.8; M1 PAM: 3.5; CHO-K1 Ca antag: -12.5

What do the screens show for `CCCCCOc1ccc(Br)cc1CSC(=N)N`?
CHO-K1 Ca PAM: 3.0; CHRM1 agonist: -1.1; CHRM1 antagonist: 24.1*; M1 ag parental: 6.4; M1 PAM: -12.7; CHO-K1 Ca antag: 24.2*

Results for CCc1ccc(CN(C)C(=O)c2cc(COc3cccc4cnccc34)on2)cc1 ?
CHO-K1 Ca PAM: -18.3; CHRM1 agonist: -1.3; CHRM1 antagonist: 41.7; M1 ag parental: 10.3; M1 PAM: -11.9; CHO-K1 Ca antag: 25.1*

How did COc1ccc(C(=O)Nc2ccccc2C(=O)N2CCCCC2C)cc1 (configuration not stated) do in these assays?
CHO-K1 Ca PAM: 24.9; CHRM1 agonist: -4.6; CHRM1 antagonist: 0.9; M1 ag parental: 1.0; M1 PAM: 6.2; CHO-K1 Ca antag: 1.4

What do the screens show for `CNCCC1Sc2ccccc2Oc2ccccc21` (configuration not stated)?
CHO-K1 Ca PAM: 31.5; CHRM1 agonist: -13.8; CHRM1 antagonist: -6.6; M1 ag parental: 0.9; M1 PAM: -6.7; CHO-K1 Ca antag: -17.1

Results for CC(=O)Cc1nsc(NC(=O)c2cn(-c3ccccc3)nc2-c2ccc(Br)cc2)n1 ?
CHO-K1 Ca PAM: -5.3; CHRM1 agonist: -3.4; CHRM1 antagonist: -11.8; M1 ag parental: -0.1; M1 PAM: 12.7; CHO-K1 Ca antag: 24.7*

What do the screens show for `COc1ccc(OC)c(NC(=O)Nc2ccc3[nH]ccc3c2)c1`?
CHO-K1 Ca PAM: -8.1; CHRM1 agonist: 5.2; CHRM1 antagonist: -7.9; M1 ag parental: -0.7; M1 PAM: 14.5; CHO-K1 Ca antag: 58.9*

How did OC(CNc1ccccc1)Cn1ccc2ccccc21 (configuration not stated) do in these assays?
CHO-K1 Ca PAM: 8.2; CHRM1 agonist: -4.2; CHRM1 antagonist: -3.7; M1 ag parental: 0.1; M1 PAM: 6.2; CHO-K1 Ca antag: -14.1

Results for Cc1c(C(=O)OCC(=O)NCc2ccco2)oc2ccccc12 ?
CHO-K1 Ca PAM: 18.2; CHRM1 agonist: -7.8; CHRM1 antagonist: -3.9; M1 ag parental: 0.6; M1 PAM: 3.2; CHO-K1 Ca antag: -17.7

What do the screens show for `CCn1c(=O)cc(SCC(=O)Nc2ccc3c(c2)OCO3)c2ccccc21`?
CHO-K1 Ca PAM: 10.6; CHRM1 agonist: -6.1; CHRM1 antagonist: -5.2; M1 ag parental: 1.8; M1 PAM: 6.6; CHO-K1 Ca antag: -14.6

How did CCOC(=O)C1(C(=O)OCC)NC(=O)CC1CC (configuration not stated) do in these assays?
CHO-K1 Ca PAM: 14.0; CHRM1 agonist: 0.0; CHRM1 antagonist: -15.7; M1 ag parental: 0.9; M1 PAM: 6.0; CHO-K1 Ca antag: -16.5

How did COc1cccc(C2SCC(=O)N2c2ccc(Cl)cc2)c1OC (configuration not stated) do in these assays?
CHO-K1 Ca PAM: -4.0; CHRM1 agonist: -8.7; CHRM1 antagonist: 50.7*; M1 ag parental: 0.1; M1 PAM: -20.1; CHO-K1 Ca antag: 0.4

How did CN(C)CCCN(C(=O)c1ccco1)c1nc2c(F)cccc2s1 do in these assays?
CHO-K1 Ca PAM: -2.5; CHRM1 agonist: 6.5; CHRM1 antagonist: 47.2*; M1 ag parental: 0.5; M1 PAM: -14.7; CHO-K1 Ca antag: -7.9

What do the screens show for `COc1ccc(OC(F)(F)F)cc1CC1(C)C(=O)Nc2ccc(-c3ccsc3)cc21` (configuration not stated)?
CHO-K1 Ca PAM: 23.9; CHRM1 agonist: -5.0; CHRM1 antagonist: 3.2; M1 ag parental: 1.3; M1 PAM: 0.8; CHO-K1 Ca antag: -11.0

What do the screens show for `O=C(CN1CCCCC1)NC1CCc2cc3c(cc21)CCC3` (configuration not stated)?
CHO-K1 Ca PAM: -29.6; CHRM1 agonist: -8.2; CHRM1 antagonist: 1.1; M1 ag parental: -0.6; M1 PAM: -0.7; CHO-K1 Ca antag: 26.6*

Source: PubChem (The Scripps Research Institute Molecular Screening Center)
